Data taken from the supplement of paper PMC10646978.
± gives the standard deviation.

Key:
Conditions in all cases: modulator concentration 10 µM
[1] = tested on: RAW-Dual (murine macrophage reporter line); test: NF-kB reporter (SEAP) activity fold change vs agonist alone; higher = enhanced NF-kB activity
Outline: (§1)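 RAW-Dual murine macrophage reporter cells were plated at 50 000 per well in 384-well plates, pin-transferred compound to 10 μM final, and pre-incubated for 1 hour at 37 °C before a PRR agonist was added and the cells incubated overnight. NF-κB activity was read from supernatant SEAP with QUANTI-Blue at 620 nm absorbance, and IRF activity from Lucia luciferase with QUANTI-Luc by luminescence. Each signal was expressed as fold change by dividing by the mean agonist-only control on the same plate. Two replicate plates were averaged, with errors obtained by propagation.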

[2] = tested on: RAW-Dual (murine macrophage reporter line); test: IRF reporter (Lucia luciferase) activity fold change vs agonist alone; higher = enhanced IRF activity
Outline: as §1

[3] = tested on: RAW-Dual (murine macrophage reporter line); test: viability score (confluency relative to resting cells, overnight) (fraction); higher = more viable, active = viable (0.7 or more)
Outline: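 Confluency was the readout: RAW-Dual macrophages were imaged with IncuCyte after an overnight exposure to compound at 10 μM final. IncuCyte software produced two masks over all imaged wells. The viability score expresses confluency against resting cells, and both masks had to exceed 70% of resting cells for a compound to meet the cutoff.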

[4] = agonist: CpG ODN 1826 0.5 ug/mL

Row | Structure (SMILES) | NF-kB reporter [1, 4] | NF-kB reporter ([1]; agonist: LPS 0.1 ug/mL) | NF-kB reporter ([1]; agonist: MPLA […]) | IRF reporter ([2]; agonist: 3'3'-cGAMP 10 ug/mL) | IRF reporter ([2]; agonist: LPS 0.1 ug/mL) | IRF reporter ([2]; agonist: MPLA […]) | viability score [3]
1 | O=C(C=Cc1cccc([N+](=O)[O-])c1)NCCc1ccccc1 | 1.01 ± 0.17 | 1 ± 0.12 | 0.948 ± 0.12 | 0.963 ± 0.048 | 1.27 ± 0.24 | 1.32 ± 0.24 | 0.99 (active)
2 | CCCCC(=O)N(Cc1ccc(-c2ccccc2-c2nn[nH]n2)cc1)C(C(=O)O)C(C)C (configuration not stated) | 1.12 ± 0.27 | 0.965 ± 0.081 | 1.02 ± 0.082 | 0.71 ± 0.055 | 1.03 ± 0.14 | 1.04 ± 0.2 | 1 (active)
3 | O=C(NCCC(CCO)c1ccccc1)c1cccc(Cl)c1 (configuration not stated) | 1.11 ± 0.068 | 1.02 ± 0.082 | 0.946 ± 0.025 | 0.748 ± 0.027 | 0.967 ± 0.051 | 0.984 ± 0.096 | 1 (active)
4 | O=S(=O)(Cc1cccc(F)c1)N1C2CCC1CC(Oc1cccnc1)C2 (configuration not stated) | 1.18 ± 0.07 | 1.1 ± 0.099 | 1.04 ± 0.054 | 0.986 ± 0.04 | 1.06 ± 0.052 | 1.04 ± 0.1 | 1 (active)
5 | CC1=C(C(=O)OCC2CCCO2)C(c2ccc([N+](=O)[O-])cc2)C2=C(CC(C)(C)CC2=O)N1 (configuration not stated) | 1.16 ± 0.19 | 0.887 ± 0.08 | 0.848 ± 0.078 | 0.553 ± 0.02 | 1.04 ± 0.23 | 0.984 ± 0.11 | 0.995 (active)
6 | COC(=O)CSc1nc(O)c2c(C)c(C)sc2n1 | 0.808 ± 0.077 | 0.829 ± 0.04 | 1.03 ± 0.1 | 0.984 ± 0.046 | 1.49 ± 0.093 | 1.55 ± 0.19 | 1.01 (active)
7 | Cc1ccc(O)c(C2=NOC(O)(C(F)(F)F)C2)c1 (configuration not stated) | 1.05 ± 0.065 | 0.955 ± 0.074 | 0.919 ± 0.054 | 0.975 ± 0.037 | 1.43 ± 0.24 | 1.04 ± 0.093 | 0.339 (inactive)
8 | COc1ccc(C(=O)NCc2ccc(OCCN(C)C)cc2)cc1OC.Cl | 0.988 ± 0.15 | 1.05 ± 0.079 | 0.925 ± 0.059 | 0.88 ± 0.027 | 1.21 ± 0.1 | 1.08 ± 0.085 | 0.994 (active)
9 | CC(=O)c1cccc(NC(=O)CSc2nnc3c4ccccc4n(C)c3n2)c1 | 0.817 ± 0.063 | 0.835 ± 0.069 | 0.994 ± 0.091 | 0.904 ± 0.042 | 1.27 ± 0.11 | 1.41 ± 0.21 | 1.01 (active)
10 | CC12CC3CC(C)(C1)CC(N)(C3)C2.Cl | 0.831 ± 0.1 | 0.892 ± 0.086 | 0.855 ± 0.074 | 1.24 ± 0.056 | 1.2 ± 0.099 | 1.14 ± 0.095 | 0.978 (active)
11 | CN(C)CC(c1ccc(O)cc1)C1(O)CCCCC1.O=C(O)CCC(=O)O (configuration not stated) | 0.101 ± 0.0077 | 0.562 ± 0.045 | 0.531 ± 0.031 | 0.913 ± 0.075 | 1.29 ± 0.29 | 1.18 ± 0.36 | 0.633 (inactive)
12 | C=CC(C)(O)CCC=C(C)C (configuration not stated) | 0.988 ± 0.085 | 0.841 ± 0.062 | 0.999 ± 0.11 | 1.01 ± 0.038 | 1.22 ± 0.16 | 1.34 ± 0.28 | 1.03 (active)
13 | CC1(C)CC(NC(=O)c2cccnc2-c2nc3ccccc3s2)CC(C)(C)N1 | 0.747 ± 0.078 | 0.964 ± 0.083 | 0.948 ± 0.19 | 0.892 ± 0.048 | 1.06 ± 0.067 | 1.12 ± 0.09 | 0.998 (active)
14 | O=C(C=Cc1ccc(Cl)c(Cl)c1)c1ccc2ccccc2c1O | 1.09 ± 0.1 | 1.06 ± 0.07 | 0.935 ± 0.085 | 0.96 ± 0.041 | 1.57 ± 0.23 | 1.25 ± 0.077 | 1.01 (active)
15 | Fc1ccc(Nc2nc(NN=Cc3c[nH]nc3-c3ccccc3)nc(N3CCOCC3)n2)cc1 | 0.537 ± 0.044 | 0.981 ± 0.071 | 2.12 ± 0.2 | 1 ± 0.1 | 1.57 ± 0.21 | 2.78 ± 0.4 | 0.875 (active)
16 | CC(C)(O)CNc1nc(Nc2ccnc(C(F)(F)F)c2)nc(-c2cccc(C(F)(F)F)n2)n1 | 1.13 ± 0.37 | 1.19 ± 0.079 | 1.12 ± 0.087 | 1.01 ± 0.053 | 1.3 ± 0.19 | 1.54 ± 0.15 | 0.999 (active)
17 | FC(F)(F)c1ccc(/C=C/c2nc(COc3ccc(CCCCn4ccnn4)cc3)co2)cc1 | 1.26 ± 0.17 | 1.71 ± 0.29 | 1.46 ± 0.09 | 0.914 ± 0.028 | 1.67 ± 0.14 | 1.77 ± 0.16 | 0.995 (active)
18 | CC(C)Sc1ccc(CC(=O)N2CCC(S(C)(=O)=O)C2)cc1 (configuration not stated) | 0.975 ± 0.12 | 1.12 ± 0.1 | 0.973 ± 0.17 | 0.946 ± 0.053 | 1.12 ± 0.07 | 1.29 ± 0.17 | 0.993 (active)
19 | CCN(CC)C(=O)N1CCN(C)CC1 [Prestw-284] | 1.02 ± 0.063 | 1.03 ± 0.064 | 0.96 ± 0.062 | 0.974 ± 0.034 | 1.41 ± 0.24 | 1.28 ± 0.14 | 0.99 (active)
20 | CCCCNc1ccc(C(=O)OCCN(C)C)cc1.Cl | 0.906 ± 0.12 | 0.983 ± 0.31 | 0.987 ± 0.055 | 0.824 ± 0.039 | 1.15 ± 0.34 | 1.09 ± 0.086 | 1.01 (active)
21 | CC(C)NCC(O)COCCOc1ccc(C(C)(C)C)cc1.Cl (configuration not stated) | 0.593 ± 0.039 | 1.06 ± 0.079 | 1.13 ± 0.079 | 0.569 ± 0.034 | 1.31 ± 0.14 | 1.57 ± 0.37 | 0.934 (active)
22 | COc1cccc(-c2ccc(NC(=O)C3=C(C(=O)O)CCC3)c(F)c2)c1 | 0.954 ± 0.25 | 0.806 ± 0.088 | 1.01 ± 0.088 | 2.42 ± 0.23 | 2.04 ± 0.35 | 1.38 ± 0.24 | 0.91 (active)
23 | Cl.N=C(N)NC(=O)c1nc(Cl)c(N)nc1N.O.O | 0.856 ± 0.044 | 1.01 ± 0.087 | 1.05 ± 0.065 | 1.04 ± 0.048 | 1.2 ± 0.29 | 1.3 ± 0.46 | 0.984 (active)
24 | CCCCSc1nnc2c(n1)OC(c1cccc(C)n1)Nc1ccc(Br)cc1-2 (configuration not stated) | 0.922 ± 0.073 | 1.05 ± 0.07 | 0.97 ± 0.045 | 0.985 ± 0.14 | 1.02 ± 0.068 | 0.921 ± 0.11 | 1 (active)
25 | Clc1ccc(Nc2nc(Nc3ccc(Cl)cc3)nc(N3CCOCC3)n2)cc1 | 0.794 ± 0.072 | 0.902 ± 0.068 | 1.1 ± 0.15 | 0.805 ± 0.12 | 1.26 ± 0.23 | 1.37 ± 0.45 | 1.03 (active)
26 | Cn1ccc(C(=O)Nc2nc(C(C)(C)C)cs2)n1 | 0.805 ± 0.063 | 1 ± 0.082 | 1.19 ± 0.083 | 0.993 ± 0.055 | 1.31 ± 0.18 | 1.57 ± 0.44 | 0.675 (inactive)
